Experimental findings from PubChem BioAssay (Tox21) are described below.

Structures are written as SMILES. Records with an inconclusive call do not appear. Unmarked numbers belong to inactive results. The source made the active and inactive calls. Unless noted, the call rests on the fitted dose curve; in most records, active means well fitted curve in the direction sought with a large enough effect in the repeat runs; inconclusive means weak or mixed curves; inactive means no such curve, though single readings can be large; an effect the other way counts as inactive or inconclusive.

A short description of assay [1]: qHTS assay to identify small molecule agonists of the RXR signaling pathway - cell viability counter screen (AID 1159529).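 Further: HEK 293T cells carrying an RXR-alpha UAS beta-lactamase reporter; series mostly up to about 77 µM; nearly all actives have a fitted effect of over 50% in size.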 Summed up: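 Viability read-out for the RXR-alpha agonist qHTS: luminescent CellTiter-Glo signal after 30 min at RT. HEK 293T bla reporter cells, 2% charcoal-stripped FBS, 16 hr compound incubation; tetraoctyl ammonium bromide as cytotoxic control.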
Background: Quantitative high-throughput screening tests each substance at several concentrations.

The nature of assay [2]: qHTS assay to identify small molecule antagonists of the retinoid acid receptor (RAR) signaling pathway - cell viability counter screen (AID 1159551). Further: nearly all actives have a fitted effect of over 35% in size. Summed up:
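Measured by luminescent ATP detection, viability reflects C3RL4 cells treated 6 h at 37 C with test chemicals in the presence of 1 uM (final) retinol.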

A short description of assay [3]: qHTS assay to identify small molecule antagonists of the retinoic acid receptor (RAR) signaling pathway (AID 1159552; further: nearly all actives have a fitted effect of over 50% in size; further: potency means the concentration at half of the fitted maximal effect). In short, it runs like this: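 Using a RARE-driven luciferase construct in C3RL4 cells, retinol at 1 uM final provided the agonist stimulus while compounds were co-applied. After 6 hours at 37 C, luminescence was recorded to flag inhibitors of retinol signaling.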

The nature of assay [4]: qHTS assay to identify small molecule agonists of the retinoic acid receptor (RAR) signaling pathway (AID 1159553). Further: potency means the concentration at half of the fitted maximal effect. Summed up:
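6 hr compound exposure (DMSO vehicle) of overnight-plated C3RL4 RARE-luc cells at 37 C; luminescence quantified after 30 min RT with luciferase reagent.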

A short description of assay [5]: qHTS assay to identify small molecule antagonists of the estrogen related receptor (ERR) signaling pathway from Tox21 library - cell viability counter screen (AID 1224834). Further: nearly all actives have a fitted effect of over 30% in size. In short, it runs like this: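 Seeded ERR cells were rested 6 h at 37 C/5% CO2 before compounds, positive and negative controls or DMSO were added. Incubation continued for 17.5 h, and viability was then quantified by CellTiter-Fluor fluorescence.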

Assay [6] deals with Luciferin 4-monooxygenase (Photinus pyralis) (UniProt P08659). Nature of the assay: qHTS assay to identify small molecule inhibitors of firefly luciferase (AID 1224835). Further: nearly all actives have a fitted effect of over 25% in size. Further: potency means the concentration at half of the fitted maximal effect. In short, it runs like this: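 Inhibition of purified Photinus luciferase is measured by luminescence. Substrate levels (D-luciferin, ATP) sit at their KM values. Each compound is tested in a concentration series.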
Sequence of Luciferin 4-monooxygenase (Photinus pyralis) (P08659 whole entry, looked up): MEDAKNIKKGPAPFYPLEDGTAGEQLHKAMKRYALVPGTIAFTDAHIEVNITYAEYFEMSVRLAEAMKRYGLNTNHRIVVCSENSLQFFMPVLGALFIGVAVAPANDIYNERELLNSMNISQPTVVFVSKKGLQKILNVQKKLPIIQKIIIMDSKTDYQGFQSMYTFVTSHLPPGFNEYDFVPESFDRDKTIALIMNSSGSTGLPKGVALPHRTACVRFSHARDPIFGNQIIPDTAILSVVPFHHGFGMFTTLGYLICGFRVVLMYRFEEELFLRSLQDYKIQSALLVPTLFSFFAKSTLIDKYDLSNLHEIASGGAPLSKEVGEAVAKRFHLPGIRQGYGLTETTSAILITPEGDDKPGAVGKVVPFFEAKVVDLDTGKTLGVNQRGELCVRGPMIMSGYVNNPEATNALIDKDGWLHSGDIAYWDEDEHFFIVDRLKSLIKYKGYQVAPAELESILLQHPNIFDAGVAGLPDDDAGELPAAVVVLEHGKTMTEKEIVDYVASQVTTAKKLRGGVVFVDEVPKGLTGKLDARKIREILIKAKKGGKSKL

Assay [7] can be described thus: qHTS assay to identify small molecule antagonists of the constitutive androstane receptor (CAR) signaling pathway - cell viability counter screen (AID 1224837). Further: series mostly up to about 92 µM; nearly all actives have a fitted effect of over 45% in size. In short, it runs like this:
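To flag cytotoxic false antagonists, HepG2 hCAR/CYP2B6-2.2kb cells were treated 23 hr with 15-concentration compound series and 50 nM CITCO at 37 C/5% CO2; CellTiter-Fluor fluorescence was the measured end point.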

Assay [8] can be described thus: qHTS assay to identify small molecule antagonists of the estrogen related receptor signaling pathway with the pleiotropic PPARgamma coactivator (PGC) from Tox21 10K library - cell viability counter screen (AID 1224840; active means well fitted cell-killing curve with a large enough effect in the repeat runs, not every such curve was filed as active; further: nearly all actives have a fitted effect of over 40% in size). Summed up:
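Seeded PGC/ERR cells (2,000/well, 6 h, 37 C/5% CO2) get compound by pin tool; 17.5 h incubation at 37 C; CellTiter-Fluor added, 30 min, fluorescence measured.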

Assay [9] concerns the target Thyrotropin receptor (Homo sapiens) (UniProt P16473). Briefly: qHTS assay to identify small molecule agonists of the thyroid stimulating hormone receptor (TSHR) signaling pathway (AID 1224843; calls by dose curve; further: nearly all actives have a fitted effect of over 45% in size). Summed up: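 Agonist activity read as cAMP rise via d2/cryptate HTRF competition, 1 h room-temperature detection, in HEK293 cells expressing TSHR. Fifteen-point titrations, each run in triplicate, with a 30 min room-temperature incubation beforehand.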

A short description of assay [10]: qHTS assay to identify small molecule agonists of the constitutive androstane receptor (CAR) signaling pathway - cell viability counter screen (AID 1224836). Further: series mostly up to about 92 µM; nearly all actives have a fitted effect of over 45% in size. In short, it runs like this:
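Multiplexed viability check: HepG2-CYP2B6-hCAR cells, 15-point compound dosing, 0.75 uM PK11195 final, 23 h at 37 C, CellTiter-Fluor fluorescence.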

The target in assay [11] is Nuclear receptor subfamily 1 group I member 3 (Homo sapiens) (UniProt Q14994). Nature of the assay: qHTS assay to identify small molecule antagonists of the constitutive androstane receptor (CAR) signaling pathway (AID 1224838).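 Further: HepG2 cells stably expressing hCAR with CYP2B6 luciferase reporter stimulated by CITCO; nearly all actives have a fitted effect of over 40% in size.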 Summed up: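 Human hepatoma HepG2 cells expressing hCAR and a CYP2B6 promoter (2.2 kb) luciferase construct; compound titration (15 points) with 50 nM CITCO final, 24 h at 37 C/5% CO2; luminescence via ONE-Glo after 30 min at room temperature.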
Sequence of Nuclear receptor subfamily 1 group I member 3 (Homo sapiens) (Q14994 whole entry, looked up): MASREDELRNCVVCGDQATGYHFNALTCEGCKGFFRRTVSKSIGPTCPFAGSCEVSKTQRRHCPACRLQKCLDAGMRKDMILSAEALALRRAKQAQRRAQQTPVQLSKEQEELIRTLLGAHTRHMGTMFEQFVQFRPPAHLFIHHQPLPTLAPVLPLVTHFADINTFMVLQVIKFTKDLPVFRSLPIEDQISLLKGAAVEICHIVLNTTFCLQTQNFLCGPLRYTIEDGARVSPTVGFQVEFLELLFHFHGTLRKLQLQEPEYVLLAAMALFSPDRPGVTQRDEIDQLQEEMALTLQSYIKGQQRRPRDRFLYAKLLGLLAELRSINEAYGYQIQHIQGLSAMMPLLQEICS

For assay [12] the target is unchanged. Briefly: qHTS assay to identify small molecule agonists of the constitutive androstane receptor (CAR) signaling pathway (AID 1224839). Further: nearly all actives have a fitted effect of over 15% in size. Further: potency means the concentration at half of the fitted maximal effect. Summed up:
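Using human hepatoma HepG2 cells engineered with hCAR and a CYP2B6-2.2kb reporter, 15-concentration compound series were incubated 24 h alongside PK11195 at 0.75 uM final, with luminescence quantified afterwards.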

Assay [13] can be described thus: qHTS assay to identify small molecule antagonists of the estrogen related receptor signaling pathway with the pleiotropic PPARgamma coactivator (PGC) from Tox21 10K library (AID 1224841; call rule not given here; further: series mostly up to about 92 µM; actives are mostly falling curves and most rising ones were filed inactive; nearly all actives have a fitted effect of over 50% in size). In short, it runs like this:
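Test chemicals dissolved in DMSO were applied to pre-incubated (6 h) PGC/ERR cells at 2,000 cells/well for an 18 h, 37 C treatment; reporter luminescence was then read using One-Glo.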

The nature of assay [14]: qHTS assay to identify small molecule agonists of the estrogen related receptor signaling pathway with the pleiotropic PPARgamma coactivator (PGC) from Tox21 10K library (AID 1224842). Further: nearly all actives have a fitted effect of over 15% in size. Summed up:
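Luminescence from One-Glo (30 min, room temperature) measured after PGC/ERR cells had 18 h at 37 C with pinned compound (23 nL in DMSO). Cells had been seeded at 2,000 per well and pre-incubated 6 h.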

Sequence of Thyrotropin receptor (Homo sapiens) (P16473 whole entry, looked up): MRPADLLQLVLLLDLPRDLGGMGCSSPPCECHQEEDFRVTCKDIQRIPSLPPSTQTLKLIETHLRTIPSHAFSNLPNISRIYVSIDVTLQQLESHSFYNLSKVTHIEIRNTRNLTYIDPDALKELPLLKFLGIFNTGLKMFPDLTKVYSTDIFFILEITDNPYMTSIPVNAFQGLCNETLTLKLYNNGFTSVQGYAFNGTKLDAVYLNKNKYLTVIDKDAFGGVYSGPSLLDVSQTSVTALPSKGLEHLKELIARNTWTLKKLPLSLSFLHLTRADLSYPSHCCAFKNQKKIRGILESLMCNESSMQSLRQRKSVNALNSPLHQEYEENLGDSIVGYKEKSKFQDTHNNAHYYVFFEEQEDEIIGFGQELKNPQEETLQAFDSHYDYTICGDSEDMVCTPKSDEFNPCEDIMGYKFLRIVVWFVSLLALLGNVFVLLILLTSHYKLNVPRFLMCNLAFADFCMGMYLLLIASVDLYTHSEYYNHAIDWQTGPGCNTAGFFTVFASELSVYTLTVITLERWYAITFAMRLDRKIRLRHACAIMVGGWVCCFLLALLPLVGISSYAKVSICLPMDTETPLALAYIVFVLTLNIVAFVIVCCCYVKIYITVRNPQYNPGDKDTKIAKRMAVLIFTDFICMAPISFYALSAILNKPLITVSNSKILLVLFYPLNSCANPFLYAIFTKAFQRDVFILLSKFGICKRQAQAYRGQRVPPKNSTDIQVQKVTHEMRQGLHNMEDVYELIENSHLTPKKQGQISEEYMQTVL

`C=CC(=C)C`: the Potency result in assay [1], in assay [2], in [3], in assay [4], in assay [5] and in assay [6] was “inactive” in each case. For the same compound, the Potency entry in [7], in [8] and in assay [9] was “inactive” each time.
Take `c1csc(-c2ccc(-c3cccs3)s2)c1`: the Potency entry in assay [1], in [2], in [3], in [5], in assay [10] and in assay [7] was “inactive” throughout. In addition, the Potency result in assay [11] and in assay [8] was “inactive” throughout. In addition, the Potency was 1.72 µM (active) in assay [4], 2.52 µM (active) in assay [6] and 13.7 µM (active) in [12].
Take `O=c1[nH]c2cc(Cl)ccc2n1C1CCNCC1`: the Potency entry in assay [1], in assay [2], in assay [3], in assay [4], in assay [5] and in [6] was “inactive” throughout. Also, the Potency entry in assay [10], in [7], in [11], in [12], in assay [8] and in assay [13] was “inactive” throughout. The Potency entry in assay [14] and in assay [9] was “inactive” in each case.
`CCCCC(CC)COC(=O)OOC(C)(C)C` (centres undefined): the Potency result in [1], in [2], in [3], in assay [4], in assay [5] and in assay [6] was “inactive” each time. Moreover, the Potency entry in assay [10], in assay [7], in assay [11], in assay [12] and in assay [8] was “inactive” each time.
With `CCN(CC)C(=O)N[C@@H]1C=C2c3cccc4[nH]cc(c34)C[C@@H]2N(C)C1`, the Potency result in assay [1], in assay [2], in assay [3], in [4], in assay [5] and in [6] was “inactive” in each case. Moreover, the Potency result in assay [10], in [7], in assay [11], in assay [8] and in assay [9] was “inactive” throughout.
With `CC(Cc1ccccc1)N(C)Cc1ccco1` (centres undefined), the Potency entry in [1], in [2], in [3], in assay [4], in [5] and in assay [6] was “inactive” each time. The Potency result in assay [10], in assay [7], in assay [8] and in assay [9] was “inactive” throughout.
For `COCCC#N`, the Potency result in assay [1], in [2], in assay [3], in assay [4], in assay [5] and in assay [6] was “inactive” throughout. The Potency entry in assay [10], in assay [7], in assay [8] and in assay [9] was “inactive” each time.
As to `Cc1cccc(Cc2cnc[nH]2)c1C`, the Potency result in [1], in assay [2], in assay [3], in assay [4], in assay [5] and in [6] was “inactive” each time. The Potency entry in assay [10], in assay [7], in assay [11], in [8] and in [9] was “inactive” each time.
In the case of `O=C(CCCCl)c1ccc(F)cc1`, the Potency entry in [1], in assay [2], in assay [3], in [5], in assay [10] and in assay [11] was “inactive” in each case. The Potency entry in [8], in assay [13], in assay [14] and in [9] was “inactive” throughout. The Potency was 26.6 µM (active) in assay [4] and 15.5 µM (active) in assay [6].
Turning to `CCOP(=O)(Sc1ccccc1)Sc1ccccc1`, the Potency entry in assay [1], in [2], in assay [4], in assay [5], in [6] and in [10] was “inactive” in each case. The Potency entry in assay [11] and in assay [8] was “inactive” in each case. Also, the Potency in [3] was 48.6 µM (active); in [12], 21.7 µM (active).
